Test [1] is described as follows: Drug repurposing screens with cells derived from glioblastoma tumor samples (AID 1345199). For all read-outs here: nearly all actives have a fitted effect of over 40% in size. Particulars: GBM patient neurospheres viability, ATP luminescence, 48 h; for Potency: tumour line A. Summed up: (§1)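 Primary testing used CD133+ neurospheres from four GBM patients, seven concentrations, 48 h exposure and ATP-based viability; confirmation added three slower-growing patient lines.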

The test system of another test is C33A. The test can be described thus: Primary qHTS to identify gynecologic anti-cancer compounds using libraries of approved drugs and bioactive compounds (AID 1345084). Note: nearly all actives have a fitted effect of over 55% in size. Particulars: Gynecologic cancer cell panel viability, ATPlite luminescence, 48 h; series mostly up to 57.5 µM. Summed up: (§2)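 Five-point cytotoxicity, 48 h drug exposure at 37 C, 5% CO2, on cells seeded 16 h beforehand. ATP content read by ATPlite luminescence.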

The next test relates to CAOV3. The description is as above. The note with it: Gynecologic cancer cell panel viability, ATPlite luminescence, 48 h; series mostly up to 57.5 µM. Summed up:
as §2

For the next test, the system named is CASKI. Described as above. The note with it: Gynecologic cancer cell panel viability, ATPlite luminescence, 48 h; series mostly up to 57.5 µM. Summed up:
as §2
In general terms: ATP-based viability assays read luminescence as a measure of living cells.

The next test concerns Es-2. Described as above. The note with it: Gynecologic cancer cell panel viability, ATPlite luminescence, 48 h; series mostly up to 57.5 µM. Summed up: as §2
A further test has as its system Hek293T. The description is as above. Particulars: Gynecologic cancer cell panel viability, ATPlite luminescence, 48 h, control line for the selectivity index; series mostly up to 57.5 µM. Summed up:
as §2

A further test deals with JEG-3. The test is described as above. Particulars: Gynecologic cancer cell panel viability, ATPlite luminescence, 48 h; series mostly up to 57.5 µM. A digest of the protocol: as §2
The next test deals with OV90. The test is described as above. The note with it: Gynecologic cancer cell panel viability, ATPlite luminescence, 48 h; series mostly up to 57.5 µM. A digest of the protocol: as §2
Another test relates to PA-1. Described as above. Particulars: Gynecologic cancer cell panel viability, ATPlite luminescence, 48 h; series mostly up to 57.5 µM. Summed up:
as §2

Another test deals with SKOV3. The description is as above. The note with it: Gynecologic cancer cell panel viability, ATPlite luminescence, 48 h; series mostly up to 57.5 µM. A digest of the protocol:
as §2

The subject of a further test is Tov-21-G. The description is as above. Particulars: Gynecologic cancer cell panel viability, ATPlite luminescence, 48 h; series mostly up to 57.5 µM. Summed up:
as §2

A further test has as its system Tov112D. Described as above. The note with it: Gynecologic cancer cell panel viability, ATPlite luminescence, 48 h; series mostly up to 57.5 µM. Summed up: as §2
For another test, the system named is HeLa. The description is as above. The note with it: Gynecologic cancer cell panel viability, ATPlite luminescence, 48 h; series mostly up to 57.5 µM. A digest of the protocol: as §2
A further test has as its system astro (control astrocytes). The test can be described thus: Drug repurposing screens with cells derived from glioblastoma tumor samples (AID 1345199). Note: nearly all actives have a fitted effect of over 40% in size. The note with it: viability, ATP luminescence, 48 h; series mostly up to 45.9 µM. Summed up:
as §1

The mark [2] stands for this setting: at 45.9 µM (top of the series), tumour line B.
[3] abbreviates: at 46.1 µM (top of the series), tumour line C.

Data on 16 compounds can be found in PubChem BioAssay (NCATS).

Results filed as inconclusive are left out. Unmarked numbers belong to inactive results. The source made the active and inactive calls. Calls come from the whole dose curve; as a rule, active = well fitted curve in the direction sought with a large enough effect; inconclusive = small, poorly fitted or top-dose-only effect, or another doubt; inactive = no such curve, though single readings can be large; an effect the other way counts as inactive or inconclusive.
% is set by controls: 0 for no effect and ±100 for the full control effect; potency is the fitted concentration of half-maximal effect.

Regarding `CCOc1ccc2c3c1O[C@H]1[C@@H](O)C=C[C@H]4[C@@H](C2)N(C)CC[C@@]341`, the activity, negative = cell killing in [1] (setting [2]) was -22.9%.

In the case of `N#CC(OC1OC(COC2OC(CO)C(O)C(O)C2O)C(O)C(O)C1O)c1ccccc1` (configuration not stated), the Potency result in the test on C33A, in the test on CAOV3, with CASKI, in the test on Es-2, in the test with Hek293T and in the test with JEG-3 was “inactive” in each case. For the same compound, the Potency entry in the test on OV90, with PA-1, in the test with SKOV3, in the test on Tov-21-G and with Tov112D was “inactive” in each case.

For the compound `CCOc1ccccc1-n1c(C(C)N2CCN(C(=O)COc3ccc(Cl)cc3)CC2)nc2ccccc2c1=O` (configuration not stated), the Potency entry in the test with C33A, in the test with CAOV3, in the test with CASKI, with HeLa, with OV90 and in the test on PA-1 was “inactive” each time. The Potency entry in the test on SKOV3 is “inactive”. For the same compound, the Potency is 3980 nM (active) with Es-2 and 6310 nM (active) in the test with Tov-21-G.

Regarding `CC12CCC3C(CCC4(O)CC(O)CCC34C=O)C1(O)CCC2C1=CC(=O)OC1` (configuration not stated), the Potency was 1000 nM (active) in the test on C33A; 2000 nM (active) with CAOV3; 7080 nM (active) in the test on CASKI; 1120 nM (active) in the test on Es-2; 1780 nM (active) with HeLa; 1260 nM (active) in the test on Hek293T. The Potency with OV90 is 7080 nM (active); with PA-1, 1120 nM (active); in the test with SKOV3, 1580 nM (active); with Tov-21-G it was 708 nM (active); in the test on Tov112D it was 355 nM (active).

Consider `CCN1CC2(COC)C3[C@@H](OC)C4C1C3(C1C[C@]3(O)[C@H](OC(=O)c5ccccc5)C1[C@]4(OC(C)=O)[C@@H](O)[C@@H]3OC)[C@H](OC)C[C@H]2O` (some centres not stated), for which the Potency entry with C33A, with CAOV3, in the test with CASKI, with Es-2, with HeLa and in the test with Hek293T was “inactive” in each case. Besides, the Potency entry in the test with JEG-3, with OV90, in the test on SKOV3, with Tov-21-G and in the test on Tov112D was “inactive” each time.

As for `CCC1NC(=O)C2C(Cl)C(Cl)CN2C(=O)C(C(C)O)NC(=O)CC(c2ccccc2)NC(=O)C(CO)NC1=O` (configuration not stated), the Potency entry in the test with C33A, in the test with CAOV3, in the test on CASKI, with Es-2, with HeLa and in the test with Hek293T was “inactive” each time. The Potency result in the test on JEG-3, in the test with OV90, with PA-1, in the test with Tov-21-G and in the test on Tov112D was “inactive” throughout.

As for `COc1cc2c(cc1OC)[C@@]13CCN4CC5=CCO[C@H]6CC(=O)N2[C@H]1[C@H]6[C@H]5C[C@H]43`, the Potency result in the test on C33A, with CAOV3, with CASKI, in the test on Es-2, with HeLa and in the test on Hek293T was “inactive” throughout. Besides, the Potency result in the test on JEG-3, with OV90, in the test on PA-1, in the test with Tov-21-G, with Tov112D and in the test with astro was “inactive” in each case. Moreover, the activity, negative = cell killing in test [1] (setting [2]) was -6.02%; in [1] (at 45.9 µM (top of the series), tumour line D), -3.06%; in test [1] (setting [3]) it was 1.45%. Moreover, the Potency in [1] is 79.4 nM (active).

As to `C[C@H](NC(=O)Cc1cc(F)cc(F)c1)C(=O)N[C@@H]1N=C(c2ccccc2)c2ccccc2N(C)C1=O`, the Potency entry in the test with C33A, with CASKI, with Es-2, with HeLa, in the test with Hek293T and with JEG-3 was “inactive” in each case. Moreover, the Potency entry with OV90, in the test on PA-1, in the test with Tov-21-G and in the test with Tov112D was “inactive” in each case.

Regarding `COc1cc(C)[nH]c(=O)c1CNC(=O)c1c(C)n([C@H](C)C2CCOCC2)c2ccccc12`, the Potency entry with C33A, with CAOV3, in the test on CASKI, with Es-2, with HeLa and in the test on Hek293T was “inactive” in each case. For the same compound, the Potency entry with JEG-3, in the test on OV90, in the test with PA-1, in the test on Tov-21-G and in the test with Tov112D was “inactive” in each case.

On to `CO[C@@H]1[C@H](O)[C@@H](O[C@@H]2C[C@H]3CC[C@@H]4C(CC[C@]5(C)[C@@H](C6=CC(=O)OC6)CC[C@]45O)[C@@]3(C)[C@H](O)C2)O[C@H](C)[C@@H]1O[C@@H]1O[C@H](CO)[C@@H](O)[C@H](O)[C@H]1O` (some centres not stated), for which the Potency is 199 nM (active) in the test with C33A; 1260 nM (active) in the test with CASKI; 398 nM (active) with Es-2; 562 nM (active) in the test with HeLa; 398 nM (active) in the test with Hek293T; 2240 nM (active) in the test with OV90. Further, the Potency in the test with PA-1 is 398 nM (active); in the test on SKOV3 it was 562 nM (active); with Tov-21-G it was 199 nM (active); in the test with Tov112D, 100 nM (active).

As for `CN1CCC[C@@H]1Cc1c[nH]c2ccc(Nc3ncccc3[N+](=O)[O-])cc12`, the Potency entry with C33A, in the test on CAOV3, with CASKI, in the test on Es-2, with HeLa and with JEG-3 was “inactive” each time. Further, the Potency result in the test on OV90, in the test with PA-1, with SKOV3, in the test on Tov-21-G and in the test with Tov112D was “inactive” each time.

For the compound `CC(C)[C@@]1(NC(=O)[C@@H]2C[C@@H]3c4cccc5[nH]cc(c45)C[C@H]3N(C)C2)O[C@@]2(O)[C@@H]3CCCN3C(=O)[C@H](Cc3ccccc3)N2C1=O`, the activity, negative = cell killing in [1] (setting [3]) is 9.68%. The Potency in test [1] is 3160 nM (active).

With `CC[C@H]1CN2CC[C@H]1C[C@H]2[C@H](O)c1ccnc2ccc(OC)cc12`, the Potency result in the test on C33A, in the test with CAOV3, in the test on CASKI, in the test with Es-2, with HeLa and with Hek293T was “inactive” in each case. Besides, the Potency result in the test with JEG-3, in the test on PA-1, with SKOV3, with Tov-21-G and in the test on Tov112D was “inactive” throughout.

For `CCN1C[C@]2(OC(=O)c3ccccc3NC(C)=O)CC[C@H](OC)[C@@]34[C@@H]2C[C@@H]([C@@H]13)[C@@]1(O)C[C@H](OC)[C@H]2C[C@@H]4[C@]1(O)[C@H]2OC`, the Potency entry with C33A, in the test with CASKI, in the test on Es-2, in the test with HeLa, in the test on Hek293T and with JEG-3 was “inactive” each time. Also, the Potency entry in the test on OV90, in the test with PA-1, in the test on SKOV3, in the test on Tov-21-G and in the test with Tov112D was “inactive” throughout.

As for `CC(N)Cc1c[nH]c2ccccc12` (configuration not stated), the Potency entry with C33A, with CAOV3, in the test on CASKI, with Es-2, in the test with HeLa and with Hek293T was “inactive” throughout. Further, the Potency result in the test with JEG-3, in the test with OV90, in the test on PA-1, with Tov-21-G and with Tov112D was “inactive” in each case.

`C[C@H]1O[C@@H](O[C@H]2C[C@@H](O)[C@]3(CO)C4C(CC[C@]3(O)C2)[C@@]2(O)CC[C@H](C3=CC(=O)OC3)[C@@]2(C)C[C@H]4O)[C@@H](O)[C@@H](O)[C@H]1O` (some centres not stated): the Potency with C33A was 398 nM (active); in the test on CAOV3 it was 562 nM (active); in the test on Es-2, 355 nM (active); in the test with HeLa it was 562 nM (active); with Hek293T it was 355 nM (active); in the test on OV90, 1120 nM (active). In addition, the Potency was 562 nM (active) in the test on PA-1, 224 nM (active) in the test with SKOV3, 178 nM (active) in the test with Tov-21-G and 112 nM (active) with Tov112D.
